This is part of a sample that, as a whole, favours compounds with a hit. Of some 83,000 tested, about 20% had one in any assay.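 Activity criterion: percent growth below 10, measured after cells in 96-well plates were exposed to a single compound concentration for 48 hours.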 A number with no mark means an inactive call. Calls of active or inactive are those of the source.

Among the test systems are HCT-15 colon; HT29 colon; SNB-19 CNS; U251 CNS; PC-3 prostate; SK-MEL-5 melanoma; UACC-62 melanoma; LOX IMVI melanoma; SK-MEL-28 melanoma.
Holding throughout (experiment): NCI-60 one-dose screen, 48 h (100 = growth as untreated, 0 = no growth, -100 = all killed)
Holding throughout (settings): 10 µM unless noted

As to `O=C(N/N=C/c1c(Cl)cccc1Cl)c1cccc(Nc2ccnc(C(F)(F)F)c2)c1`, the growth in the assay with HCT-15 colon was 78.5%; with HT29 colon, 96.7%; in the assay on SNB-19 CNS it was 85.7%; in the assay with U251 CNS, 89.6%; with PC-3 prostate, 77%; in the assay with SK-MEL-5 melanoma, 54.6%. Further, the growth with UACC-62 melanoma was 72.5%; in the assay on LOX IMVI melanoma, 83.7%; in the assay on SK-MEL-28 melanoma, 99.3%.

As for `CN(C)CCOc1ccc(/C(=C(/CCCl)c2ccccc2)c2ccccc2)cc1`, the growth in the assay on HCT-15 colon is 23.9%; in the assay on HT29 colon it was -78.8% (active); with SNB-19 CNS, 36.2%; in the assay on U251 CNS, -54.6% (active); in the assay with PC-3 prostate, 18.7%; in the assay on SK-MEL-5 melanoma, -98.3% (active). Moreover, the growth in the assay with UACC-62 melanoma is -21.7% (active); with LOX IMVI melanoma, -84.6% (active); with SK-MEL-28 melanoma, -30.3% (active).

Regarding `C=C(CN=[N+]=[N-])[C@@H]1CC[C@]2(C)[C@H](CC[C@@H]3[C@H]4[C@H]5OC(=O)[C@@]4(CCC5(C)C)CC[C@]32C)[C@@]1(C)CCC#N`, the growth was 87.6% [100 µM] in the assay on HCT-15 colon; 61.7% [100 µM] with HT29 colon; 90.5% [100 µM] with SNB-19 CNS; 79.6% [100 µM] in the assay on U251 CNS; 45.3% [100 µM] in the assay on PC-3 prostate; 41.5% [100 µM] in the assay on SK-MEL-5 melanoma. Besides, the growth in the assay on UACC-62 melanoma was 57.7% [100 µM]; with LOX IMVI melanoma it was 69.3% [100 µM]; in the assay with SK-MEL-28 melanoma, 98.4% [100 µM].

For `Cc1nn(-c2ccccc2)c(N2CCOCC2)c1-c1nc2ccc([N+](=O)[O-])cc2[nH]1`, the growth is 91.5% in the assay on HCT-15 colon; 113% with HT29 colon; 103% with SNB-19 CNS; 102% in the assay with U251 CNS; 112% in the assay on PC-3 prostate; 95.7% with SK-MEL-5 melanoma. The growth in the assay with UACC-62 melanoma is 83.4%; in the assay on LOX IMVI melanoma it was 92.1%; in the assay with SK-MEL-28 melanoma, 102%.

On to `CCN(CC)c1ccc2cc(C(Nc3ccc(Cl)cc3)c3nnnn3C(C)(C)C)c(=O)oc2c1` (stereo unspecified), for which the growth in the assay with HCT-15 colon was 91.8%; in the assay on HT29 colon it was 90.7%; in the assay on SNB-19 CNS it was 87%; with U251 CNS, 82.6%; in the assay on PC-3 prostate, 71.5%; in the assay on SK-MEL-5 melanoma it was 80%. Besides, the growth is 70% with UACC-62 melanoma, 72.4% with LOX IMVI melanoma and 95.8% in the assay on SK-MEL-28 melanoma.

For `FC(F)(F)c1ccc2c(c1)Sc1ccccc1N2`, the growth is 92.2% in the assay on HCT-15 colon; 102% with HT29 colon; 95.9% in the assay with SNB-19 CNS; 91.5% in the assay with U251 CNS; 93.9% in the assay on PC-3 prostate; 98.1% in the assay with SK-MEL-5 melanoma. Besides, the growth in the assay on UACC-62 melanoma was 85.3%; in the assay on SK-MEL-28 melanoma it was 110%.

For `C[C@]12CCc3nc(Nc4ccccc4)sc3C1=CC[C@@H]1[C@@H]2CC[C@]2(C)/C(=N/NC(N)=S)CC[C@@H]12`, the growth in the assay with HCT-15 colon was -11.6% (active); with HT29 colon, 5.72% (active); in the assay with SNB-19 CNS, 62.1%; in the assay with U251 CNS, 37.3%; with PC-3 prostate, 26.6%; in the assay on SK-MEL-5 melanoma, 38.1%. Further, the growth in the assay on UACC-62 melanoma is 42.6%; in the assay with LOX IMVI melanoma, 69.6%; in the assay on SK-MEL-28 melanoma, 63.6%.

On to `C#C[C@]1(O)CC[C@H]2[C@@H]3CC=C4c5nc(Nc6ncccn6)sc5CC[C@]4(C)[C@H]3CC[C@@]21C`, for which the growth is 33.1% in the assay on HCT-15 colon; 55.4% in the assay on HT29 colon; 64.8% with SNB-19 CNS; 21.9% in the assay on U251 CNS; 32.1% in the assay on PC-3 prostate; 68.1% with SK-MEL-5 melanoma. The growth is 1.81% (active) with UACC-62 melanoma and -41.4% (active) with SK-MEL-28 melanoma.

`COc1cccc(-c2[nH]c(=S)ncc2C(=O)c2ccccc2)c1`: the growth is 50.8% in the assay with HCT-15 colon; 46.8% with HT29 colon; 85% in the assay with U251 CNS; 91.6% in the assay with PC-3 prostate; 83.2% in the assay with SK-MEL-5 melanoma; 74.3% in the assay with UACC-62 melanoma. Besides, the growth was 72.4% in the assay with LOX IMVI melanoma and 81.4% in the assay with SK-MEL-28 melanoma.

For the compound `COc1ncc(-c2ccc3nccc(C#CCCCCC(=O)NO)c3c2)cc1NS(=O)(=O)c1ccc(F)cc1F`, the growth was 24.9% in the assay on HCT-15 colon; 7.04% (active) with HT29 colon; 4.98% (active) in the assay with SNB-19 CNS; -14% (active) in the assay with U251 CNS; 7.68% (active) in the assay with PC-3 prostate; -97.3% (active) with SK-MEL-5 melanoma. For the same compound, the growth was -37.3% (active) in the assay with UACC-62 melanoma, -69.4% (active) with LOX IMVI melanoma and -27.9% (active) in the assay on SK-MEL-28 melanoma.

With `CCOC(=O)c1nn(C2CCCCO2)c2ccc(NC(=O)CSc3nc4ccccc4c(=O)[nH]3)cc12` (stereo unspecified), the growth in the assay on HCT-15 colon was 99.5%; in the assay with HT29 colon, 125%; with SNB-19 CNS, 76.3%; with U251 CNS, 97.2%; with PC-3 prostate, 105%; with SK-MEL-5 melanoma, 98.1%. Besides, the growth was 94.5% in the assay on UACC-62 melanoma, 96.2% in the assay with LOX IMVI melanoma and 105% in the assay on SK-MEL-28 melanoma.

Values taken from PubChem BioAssay (NCI).
